Experimental data as given in PubChem BioAssay AID493084 (National Center for Advancing Translational Sciences (NCATS), 2011).
Screen size: about 360,000 compounds; about 650 (0.18%) were called active. This excerpt belongs to a sample that is enriched for actives. Values without a mark were called inactive. No stated cut-off is given here; in the data, active means activation above about 30%; inactive means the rest.

biological target: Thyrotropin-releasing hormone receptor (Homo sapiens) (UniProt P34981); test: qHTS for Small Molecule Agonists and Allosteric Enhancers of Human TRH Receptor: Primary Screen for Agonists.; further: 0% is about no effect; conditions: TRHR cells, calcium flux fluo-8, FDSS agonist mode; at 2 µM; stronger effect = higher value
Sequence (P34981 whole entry, looked up): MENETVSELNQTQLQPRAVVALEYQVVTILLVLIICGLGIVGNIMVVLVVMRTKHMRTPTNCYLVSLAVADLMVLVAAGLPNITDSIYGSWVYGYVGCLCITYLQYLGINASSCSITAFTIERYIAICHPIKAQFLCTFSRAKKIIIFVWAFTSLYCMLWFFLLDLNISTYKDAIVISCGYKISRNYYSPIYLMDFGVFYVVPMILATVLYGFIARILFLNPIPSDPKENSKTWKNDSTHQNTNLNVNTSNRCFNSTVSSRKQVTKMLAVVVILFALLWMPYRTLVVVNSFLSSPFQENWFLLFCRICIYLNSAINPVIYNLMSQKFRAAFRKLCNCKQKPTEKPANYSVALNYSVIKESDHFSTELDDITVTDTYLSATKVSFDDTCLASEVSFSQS
Outline: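 Steps: seed TRHR cells overnight; add fluo-8 no-wash Ca dye, RT 30 min–1.5 h; record 10 s baseline; pin-transfer compounds; monitor fluorescence 1 cycle/s for the agonist window. Calcium increases flag candidate agonists.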

| SMILES | activation |
| --- | --- |
| Cc1ccc(NC(=O)c2oc3ccc(S(=O)(=O)N4CCCCC4)cc3c2C)cc1Cl | 1.26% |
| CCCCN1C(=O)c2[nH]nc(-c3ccccc3O)c2C1c1cccc(OCc2ccccc2)c1 (centres undefined) | 0.132% |
| CCOC(=O)c1c(C)oc2nc(C)nc(N3CCN(c4ccc(OC)cc4)CC3)c12 | -1% |
| COc1cc(C(=O)NCCS(=O)(=O)N2CCN(c3ccccc3)CC2)cc(OC)c1OC | 0.101% |
| O=C(NCc1nnc(C(=O)Nc2ccc(C(F)(F)F)cc2Cl)o1)c1ccccc1 | -2.31% |
| O=[S+]([O-])(c1ccc(OC(F)(F)F)cc1)N1CCN([S+](=O)([O-])c2ccc3c(c2)OCCO3)CC1 | -0.283% |
| COC(=O)C1=C(C)NC2=C(C(=O)c3ccccc32)C1c1ccc(-c2ccc(C(=O)O)cc2)o1 (centres undefined) | 46.3% (active) |
| CC1CCCN(c2csc3ccc(F)cc3c2=O)C1 (centres undefined) | 0.824% |
| COc1ccc(NC(=O)c2ccc3oc(=O)c(S(=O)(=O)c4ccc(F)cc4)cc3c2)c(OC)c1 | -0.513% |
| O=C(CCS(=O)(=O)c1cc(Br)cc2c1N(C(=O)C1CC1)CC2)Nc1ccc(C(F)(F)F)cc1 | -0.155% |
| Cc1ccc(-n2nc(C)c3c(C)cc(=O)n(CC(=O)Nc4ccc(C(C)C)cc4)c32)cc1 | -0.803% |
| COc1cccc(N2CCN(S(=O)(=O)c3ccc4c(c3)CCCN4C(C)=O)CC2)c1 | -0.749% |
| COc1cccc(-c2nnc3n(CCc4ccccc4)c(=O)c4ccccc4n23)c1O | 0.407% |
| Cc1cccc(C(=O)NCc2nnc(SC(C)C(=O)Nc3nnc(C)s3)n2C)c1 (centres undefined) | -0.0214% |
| CN1C(=O)c2cccc3c(N)ccc(c23)C1=O | 152% (active) |
| O=C(C1=C(O)C(=O)N(c2ncccn2)C1c1cccs1)c1ccco1 (centres undefined) | 1.88% |
| C=CCC1=C/C(=C\c2c(N)n3nc(CC(=O)N4CCOCC4)sc3nc2=O)C=C(OC)C1=O | 162% (active) |
| CN(Cc1ccccc1)C(=O)c1cn(C)c2ccc(S(=O)(=O)N3CCCCC3)cc2c1=O | 0.115% |
| CC1(C(=O)NCCc2c[nH]c3ccccc23)C=CC2(CCCCC2)N1C(=O)c1ccccc1 (centres undefined) | 0.212% |
| CCOc1cc(C2C(C(=O)OC)=C(C)NC3=C2C(=O)c2ccccc23)ccc1O (centres undefined) | 0.256% |
| Cc1cc(C)cc(NC(=O)CSc2nc3nccnc3c(=O)n2CCc2c[nH]c3ccccc23)c1 | 0.728% |
| COc1cc(Br)cc2cc(S(=O)(=O)c3ccccc3)c(=O)oc12 | 0.456% |
| N#Cc1nc(Nc2cc(F)cc(Cl)c2)nc(NC2CCCC2)n1 | 1.3% |

| SMILES | activation |
| --- | --- |
| O=[S+]([O-])(c1ccc2c(c1)OCCO2)N1CCN([S+](=O)([O-])c2c(Cl)cc(Cl)cc2Br)CC1 | -1.11% |
| Cc1ccccc1Cn1nc(C)c(NC(=O)c2cc(-c3ccc(F)cc3)on2)c1C | -0.526% |
| Cc1ccc(C)n1-c1nnc(N2CCC(C(=O)NCc3ccc(F)cc3)CC2)s1 | -0.123% |
| CCOc1cc(-c2nnc(SCC(=O)NC3CCCC3)nc2-c2ccc(OC)c(OCC)c2)ccc1OC | 0.306% |
| Cc1ccc(Cl)cc1N1CCN(C(=O)c2cn(C)c3ccc(S(=O)(=O)N(C)C4CCCCC4)cc3c2=O)CC1 | -1.19% |
| CN(C)c1ccc(C(=O)NCC(=O)OC(C(=O)Nc2cc(C(F)(F)F)ccc2Cl)c2ccccc2)cc1 (centres undefined) | 0.138% |
| COc1ccc(CCNC(=O)CCCCn2c(=O)c3ccccc3n(Cc3ccccc3)c2=O)cc1OC | -0.65% |
| Cc1ccc(CNC(=O)c2cccc3c2C(=O)c2ccc(N4CCC(C)CC4)cc2S3(=O)=O)cc1 | 86.3% (active) |
| COC(=O)c1ccccc1NC(=O)c1ccc(C#N)cc1 | 0.34% |
| Cc1nc2ccc(S(=O)(=O)N(CC(=O)Nc3ccc(F)cc3)Cc3ccccc3)cc2s1 | -0.726% |
| Cn1nnnc1Sc1ncnc2scc(-c3ccccc3[N+](=O)[O-])c12 | -0.547% |
| Cc1nc2ccn(Cc3cccnc3)c(=O)c2cc1C(=O)N1CCN(c2ccccc2F)CC1 | -0.337% |
| CCOc1cccc(CC(=O)N2CCc3c([nH]c4ccccc34)C2c2ccc(OC)cc2)c1OCC (centres undefined) | 0.0175% |
| Cc1c(NC(=O)C(C)(C)C)cccc1-c1nc2ccccc2s1 | 1.53% |
| COc1ccc(C(=O)Nc2nonc2-c2ccc(OC)c(OC)c2)cc1Cl | -1.06% |
| O=C(O)c1ccc(CSc2nc3cccnc3n2Cc2cccc(F)c2)cc1 | -0.0878% |
| CCOc1ccccc1NC(=O)Cn1c(=O)n(Cc2ccco2)c(=O)c2sc3ccccc3c21 | -0.0246% |
| COc1cccc(C(=O)NC2CCN(C#N)CC2)c1 | 0.979% |
| CCCCOc1ccc(CNC(=O)c2ccc3c(c2)N(C)C(=O)C2CCCCN32)cc1 (centres undefined) | -0.251% |
| COc1cccc(CNC(=O)Cc2csc3nc(-c4ccccc4)cn23)c1 | -0.21% |
| O=C(CCSCc1cccc(F)c1)NCc1ccccc1 | -0.592% |
| Cc1ccc2nc(-c3ccc(C)c(NC(=O)Cc4ccccc4)c3)oc2c1 | -0.54% |
| Cn1ccc2cc(S(=O)(=O)N3CCCC(C(=O)NCc4ccccc4F)C3)ccc21 (centres undefined) | -0.718% |

| SMILES | activation |
| --- | --- |
| CCOC(=O)c1c(S(=O)(=O)N2CCCC(C(=O)NCc3ccc(F)cc3)C2)c(C)n(CC)c1C (centres undefined) | -0.483% |
| CCOC(=O)c1ccc(-c2ccc(/C=C(\C#N)C(=O)Nc3ccc(C)cc3)o2)cc1 | 1.6% |
| CCc1cccc(NC(=O)CN(c2ccc(C)c(C)c2)S(=O)(=O)c2ccsc2C(=O)OC)c1 | 0.768% |
| CSc1ccc(NC(=O)Cn2nnnc2-c2ccccc2F)cc1 | 0.477% |
| COc1cc(OC)c(OC)cc1/C=C/c1nc2cc3ccccc3cc2c(=O)n1-c1ccc(F)c(Cl)c1 | 0.234% |
| N#C/C(=C\c1ccccc1F)c1nc2ccccc2c(=O)[nH]1 | 3.32% |
| Cc1ccccc1NC(=O)c1cc2c([nH]c1=O)CC(C)(C)CC2=O | 1.28% |
| CCOC(=O)C1CCN(C(c2ccc(F)cc2)c2sc3nc(-c4ccco4)nn3c2O)CC1 (centres undefined) | 0.0847% |
| Cc1c(C)n(Cc2ccc(Cl)cc2)c2ccc(C(=O)NCCc3ccc(S(N)(=O)=O)cc3)cc12 | 0.277% |
| Cc1ccc2cccc(NC(=O)C(C)Oc3ccc(C)c(C)c3)c2n1 (centres undefined) | 0.214% |
| COc1ccc(-c2onc(C)c2C)cc1S(=O)(=O)NCC1CCN(Cc2cccc(F)c2)CC1 | -0.0549% |
| COc1cc(/C=C(\C#N)c2nc3ccccc3[nH]2)ccc1O | 33.3% (active) |
| CCc1ccccc1NC(=S)Nc1cc(OC)c(NC(=O)C(C)C)cc1OC | 0.112% |
| Cc1noc(/C=C/N(C)C)c1S(=O)(=O)N1CCCC(C(=O)Nc2cccc(F)c2)C1 (centres undefined) | -0.115% |
| CNC(=O)c1ccc(-c2nc(CN3CCc4ccccc43)c(C)o2)cc1 | -1.17% |
| COc1cccc(-c2ccc3c(c2)S(=O)(=O)c2cccc(C(=O)O)c2C3=O)c1OC | 0.018% |
| CCc1nnc(NC(=O)[C@@H](NC(=O)c2cccc(C)c2)C(C)C)s1 | 47.4% (active) |
| CCN(CCCNC(=O)Cn1ncc2c([nH]c3ccccc32)c1=O)c1cccc(C)c1 | -0.233% |
| Cc1cc(S(=O)(=O)c2cc3ccc(O)c(C)c3oc2=O)ccc1F | 44.2% (active) |
| C/C(=N\NC(N)=S)c1ccncc1 | 0.334% |
| Cc1cc2c(s1)c1cnn(Cc3c(F)cccc3Cl)c(=O)c1n2C | -0.043% |
| Cc1ccccc1NC(=O)CN1C(=O)C(C)(C)c2ccccc21 | 0.364% |
| CCc1ccc(N(CC)C(=O)CCn2cnc3onc(-c4ccc(F)cc4)c3c2=O)cc1 | 0.0408% |
